Measured values taken from PubChem BioAssay AID651814 (National Center for Advancing Translational Sciences (NCATS), 2012).
About 590 (28%) of roughly 2,100 compounds were called active. Another 42% or so got no clear call; they are omitted. Calls come from the whole dose curve; as a rule, active = well fitted inhibition curve with a large enough effect; inconclusive = small, poorly fitted or top-dose-only effect; inactive = flat fitted curve, though single readings scatter. The list shows a part of the results.

biological target: DNA dC->dU-editing enzyme APOBEC-3F (Homo sapiens) (UniProt Q8IUX4); assay: qHTS for inhibitors of Vif-A3F interactions: Cherry picks; conditions: HeLa A3F-eYFP + Vif (tagged APOBEC3F with the HIV-1 protein that degrades it), eYFP fluorescence, 24 h; note: nearly all actives have a fitted effect of over 70% in size;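 for Max response: % of control where 0% means no effect; active compounds raise eYFP fluorescence by blocking Vif-driven A3F loss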
Summary of the method: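 Read-out: yellow fluorescence (ex 488 nm, em 500-530 nm) by laser-scanning cytometer after 24 h compound exposure, several concentrations, at 37 deg C. Cells: HeLa line stably co-expressing Vif and C-terminally eYFP-tagged A3F; MG132 served as positive control.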
Potency is the fitted concentration of half-maximal effect.

Chain of DNA dC->dU-editing enzyme APOBEC-3F (Homo sapiens) (Q8IUX4 whole entry, looked up): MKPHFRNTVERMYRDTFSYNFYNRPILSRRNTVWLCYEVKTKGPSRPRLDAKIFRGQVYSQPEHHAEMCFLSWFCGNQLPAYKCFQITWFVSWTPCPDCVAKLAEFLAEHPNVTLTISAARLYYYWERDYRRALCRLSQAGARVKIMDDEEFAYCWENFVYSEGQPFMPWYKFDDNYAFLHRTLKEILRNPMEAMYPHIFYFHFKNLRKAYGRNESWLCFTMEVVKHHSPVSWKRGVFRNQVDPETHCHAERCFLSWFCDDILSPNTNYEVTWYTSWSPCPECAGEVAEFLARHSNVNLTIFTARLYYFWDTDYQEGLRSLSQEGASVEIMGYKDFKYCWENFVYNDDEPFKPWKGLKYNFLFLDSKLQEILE

Max response, inactive:
CC1CCN(C(=O)C(C)Sc2nc(-c3ccccc3)cc(C(F)(F)F)n2)CC1 (stereo not given) 1.1%
CCN(CC)c1ccc2cc(-c3nc(-c4ccc(Cl)cc4Cl)cs3)c(=O)oc2c1 -3.92%
COc1cccc(NC(=O)c2oc3ccc(S(=O)(=O)N4CCC5(CC4)OCCO5)cc3c2C)c1 -28.1%
CCN(CC)c1ccc2cc(-c3nc4sc5c(c4c(=O)[nH]3)CCC(C(C)(C)C)C5)c(=O)oc2c1 (stereo not given) 13.2%
O=Cc1s/c(=N\S(=O)(=O)c2ccccc2)n(CCCCl)c1Cl -29.9%
CCCC(=O)NC(c1ccc(OC)cc1)c1ccc2cccnc2c1O (stereo not given) 0.49%
O=C(C(=O)N1CCN(c2ccccc2Cl)CC1)c1c[nH]c2ccccc12 2.85%
COc1cc(OC)c(C2Nc3cccc4cccc(c34)N2)c(OC)c1 -0.492%
CC(=O)c1cccc(-c2ccnc3c2CC(C(=O)Nc2ccc(Cl)cc2)O3)c1 (stereo not given) -28.2%
COCCNC(=S)N/N=C(\C)c1ccc(OC(F)F)cc1 0.658%
Cn1nnnc1SCCNCc1cc(Br)ccc1OCc1ccccc1Cl -14.7%
COc1cc(/C=C2\SC(=Nc3cccnc3)NC2=O)cc(OC)c1OC -8.17%
COc1ccc(OC)c2sc(NC(=O)CCS(=O)(=O)c3ccccc3)nc12 -17.2%
S=C(NCCSCc1ccc(Cl)cc1)Nc1ccccc1 -0.773%
Cc1ccc(NC(=O)c2ccc(NCCCN3CCC(C)CC3)c([N+](=O)[O-])c2)cc1F -24%
CC(=O)c1cccc(NC(=O)C2CCCN(S(=O)(=O)c3cccc4nonc34)C2)c1 (stereo not given) -0.245%
O=C(NC1C/C(=N/O)c2cc3c(cc21)OCO3)C(F)(F)F (stereo not given) 0.0424%
N#CC1CC(c2ccccc2)Nc2cc(Cl)ccc2N1 (stereo not given) -26.3%
CN1C2=CC=CC=CC2=[N+](C)C12C([N+](=O)[O-])=CC(=[N+]([O-])[O-])C=C2[N+](=O)[O-] (stereo not given) -0.344%
COc1ccc(/C=C(/C(=O)c2cccs2)N2C=CC=CC2=C(C#N)C#N)cc1 -25.3%
COc1ccc(C(=O)NC(=S)NCc2cccnc2)cc1Cl -3.18%
Cn1c(=O)c(N)c2c3c(c(Br)ccc31)C(=O)c1ccccc1-2 0.0476%
N#C/C(=C\c1ccc(C(=O)O)cc1)c1nc2sc3c(c2c(=O)[nH]1)CCCC3 1.2%
COc1ccccc1C(=O)NC(=S)Nc1ccc(NC(=O)c2ccco2)cc1 -12.8%
O=C(Oc1ccc(Cl)c2cccnc12)c1ccco1 -0.0527%
CCCC(=O)NC(c1ccc(OC)cc1)c1c(O)ccc2ccccc12 (stereo not given) -21%
COc1ccccc1/C=C/C=N/n1c(-c2ccc(C)cc2)n[nH]c1=S -22%
CCC(=C/c1sc2ccc3ccccc3c2[n+]1C)/C=C1\Sc2ccc3ccccc3c2N1C -0.328%
Cc1c(=O)n(OCc2ccc(Cl)cc2)c2ccccc2[n+]1[O-] -8.69%
Cc1nc(-c2ccc(Cl)cc2)sc1C(=O)NN -25%
O=[N+]([O-])c1ccccc1S(=O)(=O)Nc1ccc(-c2ccc(N3CCOCC3)nn2)cc1 -8.95%
O=C(/C=C/c1ccccc1)Nc1ncn[nH]1 -21.2%
CCCSc1nnc(N2C(=O)C(O)=C(C(=O)c3ccco3)C2c2ccccc2F)s1 (stereo not given) -6.1%
O=C(NN=Cc1c(O)ccc2ccccc12)c1ccc2c(c1)OCO2 -14.5%
COc1cc(-c2nc3ccc(C)cn3c2NCc2ccccc2)ccc1SC1CCCCC1 -8.35%
O=S(=O)(Nc1cc(Sc2ncn[nH]2)c(O)c2ccccc12)c1ccccc1 -29.8%
COc1ccc(NC(=O)c2ccc(NC(=O)C(C)C)cc2)c([N+](=O)[O-])c1 -19.6%
CCOC(=O)c1c(-c2ccc(OC)cc2)csc1/N=C/C1C(=O)CCCC1=O -2.18%
CCN1C(=O)/C(=C/C=C2\N(CC)c3cc(S(=O)(=O)N(C)C)ccc3N2c2ccccc2)SC1=S -29.7%
CC1(C)CC(=O)C(C=Nc2cc(C(=O)c3ccccc3)ccc2N)=C(O)C1 -20.7%
O=C(OC12CC3CC(CC(C3)C1)C2)c1ccc(NCc2cc(O)ccc2O)cc1 -13.8%
O=C(Nc1ncc(Cc2ccc(SC(F)F)cc2)s1)c1ccccc1 -6.02%
CSCC[C@H](NC(=O)[C@H](Cc1ccccc1)n1c(=O)[nH]c2ccccc2c1=O)C(=O)N1CCC[C@@H]1C(=O)O 1.14%
Cc1c(C(=O)Nc2cnccn2)oc2ccccc12 -18.9%
Cc1ccc2nc(/C(C#N)=C/c3ccc(-c4ccccc4C(=O)O)o3)[nH]c2c1 -7.06%
Cc1ccc(Nc2nc(-c3cccnc3)nc3ccccc23)cc1 -12.4%
Cc1ccc(/C=N/NC(=O)CCCOc2ccc(Cl)cc2Cl)cc1 -27.3%
CCCc1nc2c(C)cc(Br)cn2c1Cc1ccccc1 -22.2%
Cc1ccc(Cc2c(C3CCCCC3)nc3ccc(C)cn23)cc1 -5.74%
Cc1ccccc1C1CC(c2cccs2)=NN1S(C)(=O)=O (stereo not given) -5.18%
O=C(c1ccccn1)C1CCCN(Cc2cn[nH]c2-c2cc3ccccc3o2)C1 (stereo not given) 1.54%
CCOC(=O)c1c(CN(CC)CC)n(-c2ccccc2)c2ccc(O)cc12 0.203%
CCCCN1C(=O)c2cccc3cc(O)cc(c23)C1=O -4.14%
S=C(Nc1cccc2ccccc12)NN1CCCCCC1 0.0404%

Potency, active:
COc1ccc(/C=c2\s/c(=C/C(=O)c3ccc(C)cc3)[nH]c2=O)c(OC)c1 18.4 µM
CN(C)CCNc1ccc2ncn3c4ccc(O)cc4c(=O)c1c23 20.6 µM
Cc1ccc(O)c(NC(=O)c2cc(-c3ccccc3O)no2)c1 18.4 µM
Cc1cccc(-c2noc(-c3ccc(NCc4ccco4)c([N+](=O)[O-])c3)n2)c1 14.6 µM
CCN(CC)c1ccc2cc(-c3nnc(-c4ccccc4)o3)c(=O)oc2c1 0.0994 µM
COc1cc(/C=C2/SC(=Nc3ccc(O)cc3)NC2=O)ccc1O 16.4 µM
Nc1c(C(=O)Nc2nccs2)sc2nc(-c3cccs3)cc(C(F)(F)F)c12 8.86 µM
Cc1ccc(NC(=O)c2ccc(NCC3CCCO3)c([N+](=O)[O-])c2)cc1Cl (stereo not given) 20.6 µM
N#C/C(=C/c1cccs1)c1ccccn1 17.7 µM
COc1ccc(C(=O)c2sc3nc(C)cc(-c4cccs4)c3c2N)cc1 18.4 µM
Oc1sc(C=Nc2ccc(F)cc2)c2ccccc12 4.11 µM
COc1ccc2[nH]c3c(c2c1)CCNC3c1ccc([N+](=O)[O-])o1 (stereo not given) 23.1 µM
CN(C)c1ccc(/C=C/c2ccnc3cc(Cl)ccc23)cc1 2.91 µM
CCc1ccc(NC(=O)c2sc3nc(C)c(C(=O)Nc4ccc(C)cc4C)c(-c4ccco4)c3c2N)cc1 23.1 µM
CCN1CCc2c(sc(NC(=O)c3ccc(S(=O)(=O)N(CC)c4ccccc4)cc3)c2C(N)=O)C1 9.94 µM
COc1ccc2c(Cl)c(C(=O)N/N=C3\CCCC(=O)C3)sc2c1 14 µM
CC(C)OC(=O)c1cc(C(=O)c2cc(F)ccc2O)coc1=N 23.1 µM
CCOC(=O)/C=c1\s/c(=C\c2c(OC)ccc3ccccc23)c(=O)n1CC(=O)NCC1CCCO1 (stereo not given) 14.6 µM
O=C(C[n+]1cccc2cc(Cl)ccc21)c1ccc2ccccc2c1 18.4 µM
CCOc1cc(N(CC)CC)ccc1/C=C(/C#N)c1nc2ccccc2[nH]1 1.46 µM
CCCCCCc1cc2cc(-c3nnc(-c4ccccc4OC)o3)c(=O)oc2cc1O 2.8 µM
Cc1cc(/C=C2\SC(=S)N(Cc3ccco3)C2=O)c(C)n1-c1ccccc1 18.4 µM
CN(C)c1ccc(/C=C/c2cc[n+](C)cc2)cc1 15.8 µM
COc1ccc(OC)c(NC(=O)c2sc3nc(Cc4ccccc4)cc(C(F)(F)F)c3c2N)c1 8.2 µM
CCOC(=O)C1=C(Cc2ccc(Cl)cc2)C(=O)c2ccccc2C1=O 16.4 µM
CN1C2CCC1/C(=C/c1cccn1C)C(=O)/C2=C\c1cccn1C 16.4 µM
COc1ccc(C(=O)/C=C/Nc2ccc([N+](=O)[O-])cc2C)c(OC)c1 13 µM
Cc1ccc(N=C2NC(=O)/C(=C/c3cn(C)c4ccccc34)S2)cc1C 17.7 µM
CCOc1ccc(N(C)c2ccc(/C=C3/SC(=S)NC3=O)cc2)cc1 15.8 µM
COc1ccc(/C=C2/CSC/C(=C/c3ccc(OC)c(OC)c3)C2=O)cc1OC 5.59 µM
CC(=O)Nc1sc(/C(C#N)=C\c2cccc(Cl)c2)nc1-c1ccc(C)cc1 6.51 µM
N#C/C(N=Nc1ccccc1O)=N\Nc1ccccc1O 14.6 µM
COc1ccccc1OCC(=O)NNC(=O)Nc1ccc(Cl)cc1 14 µM
CCOC(=O)C1=C(C)N=c2sc(=Cc3cc(Cl)c(OCC(=O)O)c(Cl)c3)c(=O)n2C1c1cccc(OC)c1 (stereo not given) 19.8 µM
COc1cc(/C=C(\C#N)c2nc3ccccc3[nH]2)ccc1OCc1ccccc1F 18.4 µM
CC(C)N1CCc2c(sc(NC(=O)c3cc4cc([N+](=O)[O-])ccc4s3)c2C(N)=O)C1 20.6 µM
